Assay results from ChEMBL document CHEMBL2218924, “A broad activity screen in support of a chemogenomic map for kinase signalling research and drug discovery” (Biochem J, 2013).

Experiments:
[1] = biological target: T1, Rhodopsin kinase GRK7 (Homo sapiens) (UniProt Q8WTQ7); details: at 10 µM
T1 sequence (whole entry): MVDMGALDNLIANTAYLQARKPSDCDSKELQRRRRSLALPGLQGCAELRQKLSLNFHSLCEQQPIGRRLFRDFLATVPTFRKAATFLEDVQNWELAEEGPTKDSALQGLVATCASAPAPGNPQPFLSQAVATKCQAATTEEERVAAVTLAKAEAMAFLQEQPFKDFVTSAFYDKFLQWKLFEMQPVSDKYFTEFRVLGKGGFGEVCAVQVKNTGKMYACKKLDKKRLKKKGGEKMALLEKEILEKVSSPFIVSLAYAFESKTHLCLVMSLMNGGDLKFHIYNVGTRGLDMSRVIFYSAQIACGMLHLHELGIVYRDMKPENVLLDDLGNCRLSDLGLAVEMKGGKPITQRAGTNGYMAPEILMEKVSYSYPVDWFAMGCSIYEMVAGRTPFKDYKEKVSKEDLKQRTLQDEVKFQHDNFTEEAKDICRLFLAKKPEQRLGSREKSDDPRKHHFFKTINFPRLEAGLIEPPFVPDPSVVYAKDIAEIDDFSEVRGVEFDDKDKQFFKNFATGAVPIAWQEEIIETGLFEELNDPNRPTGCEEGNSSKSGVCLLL

[2] = biological target: Glycogen synthase kinase-3 alpha (Homo sapiens) (UniProt P49840); details: at 1 µM
[3] = biological target: Glycogen synthase kinase-3 alpha (Homo sapiens) (UniProt P49840); details: at 10 µM
[4] = biological target: Glycogen synthase kinase-3 beta (Homo sapiens) (UniProt P49841); details: at 1 µM
[5] = biological target: Glycogen synthase kinase-3 beta (Homo sapiens) (UniProt P49841); details: at 10 µM
[6] = biological target: Homeodomain-interacting protein kinase 1 (Homo sapiens) (UniProt Q86Z02); details: at 1 µM
[7] = biological target: Homeodomain-interacting protein kinase 1 (Homo sapiens) (UniProt Q86Z02); details: at 10 µM
[8] = biological target: Homeodomain-interacting protein kinase 2 (Homo sapiens) (UniProt Q9H2X6); details: at 1 µM
[9] = biological target: Homeodomain-interacting protein kinase 2 (Homo sapiens) (UniProt Q9H2X6); details: at 10 µM
[10] = biological target: Homeodomain-interacting protein kinase 3 (Homo sapiens) (UniProt Q9H422); details: at 1 µM
Homeodomain-interacting protein kinase 3 (Homo sapiens), sequence (Q9H422 whole entry, looked up): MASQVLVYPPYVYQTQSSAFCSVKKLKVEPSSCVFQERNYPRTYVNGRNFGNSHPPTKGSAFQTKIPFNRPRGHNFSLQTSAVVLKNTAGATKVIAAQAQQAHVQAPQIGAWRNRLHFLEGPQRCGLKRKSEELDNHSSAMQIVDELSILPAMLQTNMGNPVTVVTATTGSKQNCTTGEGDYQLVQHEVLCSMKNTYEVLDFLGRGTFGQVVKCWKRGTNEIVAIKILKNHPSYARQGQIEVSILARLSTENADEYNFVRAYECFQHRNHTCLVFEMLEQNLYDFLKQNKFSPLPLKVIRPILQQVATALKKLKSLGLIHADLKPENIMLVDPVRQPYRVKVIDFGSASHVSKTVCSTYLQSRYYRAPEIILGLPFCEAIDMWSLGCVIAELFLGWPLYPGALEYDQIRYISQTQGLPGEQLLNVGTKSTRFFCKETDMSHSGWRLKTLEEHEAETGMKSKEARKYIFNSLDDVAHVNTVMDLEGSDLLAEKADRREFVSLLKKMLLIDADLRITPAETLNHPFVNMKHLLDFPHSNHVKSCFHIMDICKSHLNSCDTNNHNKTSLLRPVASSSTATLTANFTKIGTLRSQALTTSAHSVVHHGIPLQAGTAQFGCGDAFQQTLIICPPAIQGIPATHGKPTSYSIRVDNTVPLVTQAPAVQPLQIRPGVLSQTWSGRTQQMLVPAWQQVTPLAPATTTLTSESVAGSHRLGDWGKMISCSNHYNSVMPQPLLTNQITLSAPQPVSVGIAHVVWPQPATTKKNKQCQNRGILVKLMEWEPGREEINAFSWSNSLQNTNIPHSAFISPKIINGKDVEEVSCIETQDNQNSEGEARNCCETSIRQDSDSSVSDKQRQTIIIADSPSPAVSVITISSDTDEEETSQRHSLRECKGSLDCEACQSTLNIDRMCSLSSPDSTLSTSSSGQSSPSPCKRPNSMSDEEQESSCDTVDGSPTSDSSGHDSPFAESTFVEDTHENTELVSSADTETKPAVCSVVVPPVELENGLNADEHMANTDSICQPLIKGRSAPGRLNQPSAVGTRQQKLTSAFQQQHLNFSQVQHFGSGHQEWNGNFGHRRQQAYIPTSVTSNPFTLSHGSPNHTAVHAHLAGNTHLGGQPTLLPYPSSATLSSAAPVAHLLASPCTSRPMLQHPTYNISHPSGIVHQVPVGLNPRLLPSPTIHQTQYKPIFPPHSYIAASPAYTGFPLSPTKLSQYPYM

Homeodomain-interacting protein kinase 2 (Homo sapiens), sequence (Q9H2X6 whole entry, looked up): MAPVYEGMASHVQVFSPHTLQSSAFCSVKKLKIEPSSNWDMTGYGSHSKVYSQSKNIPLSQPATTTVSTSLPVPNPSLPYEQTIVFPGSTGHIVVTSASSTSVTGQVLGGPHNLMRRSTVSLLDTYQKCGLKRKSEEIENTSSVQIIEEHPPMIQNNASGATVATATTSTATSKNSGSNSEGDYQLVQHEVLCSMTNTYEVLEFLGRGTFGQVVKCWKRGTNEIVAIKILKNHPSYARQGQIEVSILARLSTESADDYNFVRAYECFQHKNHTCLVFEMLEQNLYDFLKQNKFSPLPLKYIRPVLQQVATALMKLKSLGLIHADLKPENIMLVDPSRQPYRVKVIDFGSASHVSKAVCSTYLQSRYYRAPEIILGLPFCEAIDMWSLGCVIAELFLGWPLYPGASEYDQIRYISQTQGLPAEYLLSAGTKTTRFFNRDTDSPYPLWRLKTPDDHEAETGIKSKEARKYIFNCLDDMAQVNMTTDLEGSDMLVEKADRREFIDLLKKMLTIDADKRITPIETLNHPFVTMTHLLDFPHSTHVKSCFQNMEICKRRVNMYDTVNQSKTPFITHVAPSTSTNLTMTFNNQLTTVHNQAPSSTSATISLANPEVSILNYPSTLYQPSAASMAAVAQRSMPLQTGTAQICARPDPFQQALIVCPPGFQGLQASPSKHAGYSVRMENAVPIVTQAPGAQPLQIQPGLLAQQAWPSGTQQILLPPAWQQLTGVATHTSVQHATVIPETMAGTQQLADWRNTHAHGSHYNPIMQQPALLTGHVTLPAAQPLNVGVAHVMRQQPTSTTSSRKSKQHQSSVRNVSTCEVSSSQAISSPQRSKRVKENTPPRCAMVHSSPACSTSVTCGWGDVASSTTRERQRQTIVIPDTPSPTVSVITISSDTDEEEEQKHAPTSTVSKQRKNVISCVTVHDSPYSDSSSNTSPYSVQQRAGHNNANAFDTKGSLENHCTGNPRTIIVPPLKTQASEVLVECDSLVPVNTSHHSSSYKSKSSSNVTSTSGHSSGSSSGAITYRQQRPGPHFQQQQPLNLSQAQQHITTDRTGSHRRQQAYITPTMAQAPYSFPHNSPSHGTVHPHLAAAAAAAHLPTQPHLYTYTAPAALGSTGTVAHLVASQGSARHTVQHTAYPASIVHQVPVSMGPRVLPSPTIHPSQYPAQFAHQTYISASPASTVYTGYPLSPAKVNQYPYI
Glycogen synthase kinase-3 beta (Homo sapiens), sequence (P49841 whole entry, looked up): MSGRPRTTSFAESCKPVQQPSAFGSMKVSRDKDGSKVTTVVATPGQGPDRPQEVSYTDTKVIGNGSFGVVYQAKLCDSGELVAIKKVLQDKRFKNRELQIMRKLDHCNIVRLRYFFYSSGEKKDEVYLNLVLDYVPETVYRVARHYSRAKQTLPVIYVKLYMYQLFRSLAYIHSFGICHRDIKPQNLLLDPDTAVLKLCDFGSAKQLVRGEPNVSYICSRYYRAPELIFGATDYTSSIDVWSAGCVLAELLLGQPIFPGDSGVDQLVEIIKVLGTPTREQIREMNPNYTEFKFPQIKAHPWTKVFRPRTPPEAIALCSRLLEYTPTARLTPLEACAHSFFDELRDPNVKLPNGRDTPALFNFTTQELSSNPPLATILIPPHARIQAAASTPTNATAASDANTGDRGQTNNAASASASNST
Glycogen synthase kinase-3 alpha (Homo sapiens), sequence (P49840 2-483 limits assumed): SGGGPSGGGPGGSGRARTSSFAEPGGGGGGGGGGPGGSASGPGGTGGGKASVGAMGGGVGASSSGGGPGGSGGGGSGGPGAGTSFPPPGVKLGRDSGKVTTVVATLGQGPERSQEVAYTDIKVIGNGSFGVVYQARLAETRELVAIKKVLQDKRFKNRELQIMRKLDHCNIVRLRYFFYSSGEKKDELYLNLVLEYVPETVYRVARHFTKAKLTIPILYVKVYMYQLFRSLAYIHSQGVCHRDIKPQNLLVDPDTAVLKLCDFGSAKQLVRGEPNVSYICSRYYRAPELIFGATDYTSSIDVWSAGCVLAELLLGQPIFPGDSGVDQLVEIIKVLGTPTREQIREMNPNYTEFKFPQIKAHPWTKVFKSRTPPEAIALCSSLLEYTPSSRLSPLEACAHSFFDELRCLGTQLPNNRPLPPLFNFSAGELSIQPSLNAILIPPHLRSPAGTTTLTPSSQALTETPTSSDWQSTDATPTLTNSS
Homeodomain-interacting protein kinase 1 (Homo sapiens), sequence (Q86Z02 whole entry, looked up): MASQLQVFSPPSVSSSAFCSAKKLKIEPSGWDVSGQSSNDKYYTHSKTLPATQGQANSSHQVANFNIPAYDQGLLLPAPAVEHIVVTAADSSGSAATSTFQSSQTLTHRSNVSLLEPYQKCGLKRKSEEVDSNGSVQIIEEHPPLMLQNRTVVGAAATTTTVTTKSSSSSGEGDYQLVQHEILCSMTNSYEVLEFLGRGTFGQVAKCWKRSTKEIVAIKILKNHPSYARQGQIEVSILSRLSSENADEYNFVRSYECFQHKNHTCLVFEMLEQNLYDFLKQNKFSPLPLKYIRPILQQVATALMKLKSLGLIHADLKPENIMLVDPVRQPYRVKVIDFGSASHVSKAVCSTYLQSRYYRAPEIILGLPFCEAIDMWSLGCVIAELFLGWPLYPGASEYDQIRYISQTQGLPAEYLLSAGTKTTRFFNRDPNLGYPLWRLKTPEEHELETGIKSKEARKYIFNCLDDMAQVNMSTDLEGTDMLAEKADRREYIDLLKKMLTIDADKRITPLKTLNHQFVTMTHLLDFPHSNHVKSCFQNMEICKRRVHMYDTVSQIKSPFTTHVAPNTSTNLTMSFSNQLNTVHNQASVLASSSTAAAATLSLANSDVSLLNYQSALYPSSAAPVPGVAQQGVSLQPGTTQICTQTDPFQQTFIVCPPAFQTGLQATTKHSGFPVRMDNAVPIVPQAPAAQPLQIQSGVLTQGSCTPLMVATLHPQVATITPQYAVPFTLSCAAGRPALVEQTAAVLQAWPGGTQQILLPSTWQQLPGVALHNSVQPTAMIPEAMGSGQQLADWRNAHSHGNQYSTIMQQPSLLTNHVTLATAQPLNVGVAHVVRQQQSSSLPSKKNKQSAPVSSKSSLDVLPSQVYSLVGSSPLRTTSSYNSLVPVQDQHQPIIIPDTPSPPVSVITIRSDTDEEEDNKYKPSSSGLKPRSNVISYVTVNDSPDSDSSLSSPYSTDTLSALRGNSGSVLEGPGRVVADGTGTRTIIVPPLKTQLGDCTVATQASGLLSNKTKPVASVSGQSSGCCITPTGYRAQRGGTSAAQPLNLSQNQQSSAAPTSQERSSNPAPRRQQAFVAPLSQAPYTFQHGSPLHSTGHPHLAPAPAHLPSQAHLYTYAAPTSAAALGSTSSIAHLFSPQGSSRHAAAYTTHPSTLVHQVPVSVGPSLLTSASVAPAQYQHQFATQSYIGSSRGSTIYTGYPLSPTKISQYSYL

Row | Compound | residual activity [1] | residual activity [2] | residual activity [3] | residual activity [4] | residual activity [5] | residual activity [6] | residual activity [7] | residual activity [8] | residual activity [9] | residual activity [10]
1 | O=C(Nc1cccc(Nc2nccc(Nc3cccc(C(F)(F)F)c3)n2)c1)C1CC1 | 88% | 94% | 67% | 79% | 104% | 96% | 102% | 93% | 89% | 103%
2 | O=Nc1c(-c2c(O)[nH]c3ccccc23)[nH]c2ccccc12 | 18% | 5% | 1% | 10% | 1% | 90% | 73% | 48% | 8% | 88%
3 | CC#CC(=O)Nc1cc2c(Nc3ccc(F)c(Cl)c3)ncnc2cn1 | 76% | 129% | 125% | 97% | 82% | 98% | 111% | 103% | 103% | 88%
4 | Nc1nc(Nc2ccc(S(N)(=O)=O)cc2)nn1C(=S)Nc1c(F)cccc1F |  | 3% | 2% | 4% | 0% | 30% | 47% | 12% | 0% | 25%
5 | O=C1NC(=O)c2c1c1c3ccccc3[nH]c1c1[nH]c3cc(Br)ccc3c21 | 79% | 92% | 30% | 103% | 57% | 102% | 96% | 101% | 85% | 92%
6 | COc1cc2ncnc(Nc3ccc(NC(=O)c4ccccc4)cc3)c2cc1OC | 95% |  |  | 97% | 104% | 102% | 97% | 99% | 87% | 101%
7 | N#CC(C#N)=C(N)/C(C#N)=C/c1ccc(O)cc1 | 91% |  |  | 83% | 88% | 97% | 99% | 91% | 78% | 
8 | O=C1Nc2ccc(Br)cc2/C1=C\c1cc2c([nH]1)CCCC2 |  | 113% | 122% |  |  |  | 99% | 82% |  | 97%
9 | Oc1ccc(Nc2nc(-c3ccc(Cl)cc3)cs2)cc1 | 103% | 97% | 88% | 131% | 114% |  | 95% | 92% | 89% | 105%
10 | O=C(Nc1cccc(Nc2cc(Nc3cccc(C(F)(F)F)c3)ncn2)c1)C1CC1 | 92% | 107% | 102% | 89% | 89% | 104% | 98% | 110% | 98% | 99%
11 | N#CCCc1ccc2c(c1)-c1[nH]c3ccc([N+](=O)[O-])cc3c1CC(=O)N2 |  | 1% | 0% | -3% | 0% |  |  | 64% | 24% | 
12 | COc1cc2ncnc(Nc3ccc(O)c(Br)c3)c2cc1OC | 69% | 116% | 108% | 89% | 86% | 97% | 104% | 87% | 75% | 95%
13 | O=C1NC(=O)c2cc(Nc3ccc(F)cc3)c(Nc3ccc(F)cc3)cc21 | 77% | 84% | 40% | 69% | 27% | 93% | 99% | 94% | 84% | 97%
14 | Cn1nc2c3c(cccc31)C(=O)c1ccccc1-2 | 81% | 86% | 74% | 108% | 107% | 105% | 96% | 79% | 36% | 90%
15 | CC(=O)c1ccc(N2CCOCC2)cc1O | 90% |  |  | 101% | 109% | 97% | 104% | 100% | 94% | 95%
16 | COc1cc2ncc(-c3ccccc3)nc2cc1OC |  |  |  | 93% | 138% |  |  | 96% | 97% | 100%
17 | CC[n+]1c(/C=C/N(C)c2ccccc2)n(-c2ccccc2)c2ccc(-c3nc4ccccc4s3)cc21 | 97% | 122% |  | 109% | 116% | 102% | 93% | 95% | 77% | 99%
18 | Nc1cccc(-c2cc3c(Oc4cccc(O)c4)ncnc3[nH]2)c1 | 91% | 27% | 3% | 22% | 6% |  |  | 95% | 54% | 
19 | CCN(CC)CCCCN1c2ccccc2Oc2ccc(Cl)cc21 | 95% | 133% | 124% | 103% | 129% | 103% | 113% | 108% | 96% | 97%
